The values that follow come from PubChem BioAssay AID1117291 (Broad Institute, 2014).

Results with a measured potency or affinity are listed apart. Inconclusive results are not listed. Active and inactive are the calls of the source.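 How the source made its calls: active means compound whose fitted half-maximal potency lies at or below double its highest tested dose in every test; inconclusive means tests disagree, or a flat partial loss, or a poor fit; inactive means every test inactive.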

The assay is described as follows: hepatoma cell viability loss – CellTiter-Glo luminescence, dry powder, set 20, cytotoxicity control, dose response (AID 1117291). Particulars: HepG2 viability, CellTiter-Glo ATP luminescence, 72 h; series mostly up to 26 µM.
Regarding `CC(=O)N1CCN(C(=O)C2(NC(=O)Nc3ccc(C(C)C)cc3)CCCC2)CC1`, the call was inactive.

Turning to `O=S(=O)(Nc1cc(C(F)(F)F)ccc1N1CCCCC1)c1ccc(-c2ccccc2)cc1`, the compound was classed as inactive.

As to `COc1ccc(C(=O)Nc2cc(C(F)(F)F)ccc2N2CCCC2)cc1S(=O)(=O)O`, the outcome was inactive.

For `COc1cccc(NC(=O)NC2(C(=O)N3CCN(C(C)=O)CC3)CCCCC2)c1`, the call was inactive.

Turning to `COc1ccc(C(=O)O)cc1S(=O)(=O)Nc1cc(C(F)(F)F)ccc1N1CCCCC1`, the result was inactive.

For the compound `O=[N+]([O-])c1cccc(S(=O)(=O)Nc2cc(C(F)(F)F)ccc2N2CCCCC2)c1`, the call was inactive.

With `CC(=O)N1CCN(C(=O)C2(NC(=O)Nc3ccccc3)CCCC2)CC1`, the result was inactive.

As for `O=S(=O)(Nc1cc(C(F)(F)F)ccc1N1CCCCC1)c1ccc(F)cc1`, the result was inactive.

In the case of `Cc1ccccc1S(=O)(=O)Nc1cc(C(F)(F)F)ccc1N1CCCCC1`, the call was inactive.

Turning to `NC(=NCCc1c[nH]c2ccccc12)NS(=O)(=O)c1cc(F)ccc1F`, the call was inactive.

Take `CC(=O)N1CCN(C(=O)C2(NC(=O)NCCc3ccccc3)CCCCC2)CC1`: the outcome was inactive.

Regarding `CC(=O)N1CCN(C(=O)C2(NC(=O)Nc3ccccc3F)CCCCC2)CC1`, the outcome was inactive.

Consider `O=S(=O)(Nc1cc(C(F)(F)F)ccc1N1CCCCC1)c1ccc(Cl)cc1`, for which the result was inactive.

On to `CC(=O)N1CCN(C(=O)C2(NC(=O)Nc3ccc(C(C)C)cc3)CCCCC2)CC1`, for which the call was inactive.

Regarding `Cn1cnc(S(=O)(=O)Nc2cc(C(F)(F)F)ccc2N2CCCCC2)c1`, the outcome was inactive.

For `O=[N+]([O-])c1ccc(S(=O)(=O)Nc2cc(C(F)(F)F)ccc2N2CCCCC2)c([N+](=O)[O-])c1`, the compound was classed as inactive.

On to `COc1ccc(C(=O)O)cc1S(=O)(=O)Nc1cc(C(F)(F)F)ccc1N(C)C`, for which the compound was classed as inactive.

Take `CC(=O)N1CCN(C(=O)C2(NC(=O)Nc3ccc(C)cc3)CC2)CC1`: the call was inactive.

Consider `COc1ccc(C(=O)Nc2cc(F)ccc2N2CCCCC2)cc1S(=O)(=O)O`, for which the outcome was inactive.

Take `CC(=O)N1CCN(C(=O)C2(NC(=O)Nc3ccc(C(F)(F)F)cc3)CCCC2)CC1`: the outcome was inactive.

As for `CC(=O)N1CCN(C(=O)C2(NC(=O)Nc3cccc(C(F)(F)F)c3)CCCCC2)CC1`, the call was inactive.

On to `CC(=O)N1CCN(C(=O)C2(NC(=O)Nc3ccc(C(F)(F)F)cc3)CCCCC2)CC1`, for which the call was inactive.
